Screening data (PubChem BioAssay)
Most compounds without a hit are left out; they make up all but 9.8% or so of the library.
ALDH1A1 inh: ALDH1A1 (human) enzyme inhibition; P00352; Purified ALDH1A1, NADH fluorescence, propionaldehyde substrate; Potency, µM (top dose mostly 75.3 µM), for inactives: at the highest dose activity, negative = inhibition, hits mostly inhibitors; actives 7.3% (n = 220,000); active means well fitted inhibition curve with a large enough effect, not every such curve was filed as active; inconclusive means small, poorly fitted or top-dose-only effect, or another doubt; inactive means no such curve, though single readings can be large or run the other way;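 further: potency means the concentration at half of the fitted maximal effect; plate controls were no enzyme wells and a reference inhibitor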
HTT ATP protect: Huntington cell model cytoprotection by ATP luminescence | Potency, µM (highest dose often 56.4 µM), inactives show cytoprotection (ATP increase), actives largely listed as activators | PC12 HTT-Q103 induced, cytoprotection, ATP luminescence, 40 h | actives 0.14% (n = 230,000) | AID 1471; further: potency means the concentration at half of the fitted maximal effect; % of control where 0% means no effect; nearly all actives have a fitted effect of over 45% in size
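Quantitative HTS on tebufenozide-induced (100 nM) PC12 cells expressing HTTQ103 exon 1–GFP; compounds tested as a concentration series; survival measured via cellular ATP.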
KDM4E inh: inhibitors of human JMJD2E histone demethylase. B2RXH2. JMJD2E catalytic domain, FDH-coupled NADH fluorescence (FDH is formaldehyde dehydrogenase). Potency, µM (doses to about 57.1 µM), inactives show top-dose activity change, negative = inhibition, actives largely listed as inhibitors. actives 1.6% (n = 230,000); active means well fitted inhibition curve with a large enough effect, not every such curve was filed as active; inconclusive means small, poorly fitted or top-dose-only effect, or another doubt; inactive means no such curve, though single readings can be large or run the other way;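 further: potency means the concentration at half of the fitted maximal effect; 0% = wells with enzyme and -100% = buffer wells without enzyme; nearly all actives have a fitted effect of over 50% in size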
Target sequence (B2RXH2 1-337 limits assumed): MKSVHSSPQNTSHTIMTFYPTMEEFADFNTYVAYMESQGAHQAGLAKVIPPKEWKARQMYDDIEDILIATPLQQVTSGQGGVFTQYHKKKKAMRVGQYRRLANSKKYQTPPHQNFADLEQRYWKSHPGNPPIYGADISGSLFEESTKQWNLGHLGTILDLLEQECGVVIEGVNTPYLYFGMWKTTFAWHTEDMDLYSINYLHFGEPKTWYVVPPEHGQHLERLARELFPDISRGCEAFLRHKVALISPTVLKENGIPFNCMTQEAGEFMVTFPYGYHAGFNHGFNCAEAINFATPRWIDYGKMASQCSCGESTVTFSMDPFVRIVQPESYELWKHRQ
HPGD block: HPGD (human) dehydrogenase inhibition | P15428 | purified HPGD, NADH fluorescence kinetic, PGE2 substrate | Potency, µM, for inactives: at the top dose activity change, negative = inhibition, hits mostly inhibitors | actives 4.3% (n = 150,000) | AID 894; active means well fitted inhibition curve with a large enough effect, not every such curve was filed as active; inconclusive means small, poorly fitted or top-dose-only effect, or another doubt; inactive means no such curve, though single readings can be large or run the other way; further: potency means the concentration at half of the fitted maximal effect; on the % scale 0 is the no-effect control and ±100 the full control effect
Target sequence (P15428 whole entry, looked up): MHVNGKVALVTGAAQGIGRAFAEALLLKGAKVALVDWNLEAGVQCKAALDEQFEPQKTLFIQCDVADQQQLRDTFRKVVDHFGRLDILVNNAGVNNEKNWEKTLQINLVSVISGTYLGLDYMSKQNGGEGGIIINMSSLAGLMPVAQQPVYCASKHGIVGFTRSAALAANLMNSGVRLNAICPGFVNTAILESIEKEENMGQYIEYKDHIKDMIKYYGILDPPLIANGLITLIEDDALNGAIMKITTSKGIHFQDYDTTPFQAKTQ
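20 nM HPGD preincubated 15 min at room temperature with compound in 50 mM Tris-HCl pH 8, 0.01% Tween 20. Started with 1 mM NAD+ and 30 uM prostaglandin E2; NADH fluorescence (360/450 nm) read 5 times over 30-s intervals, last minus first.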
CBFb-RUNX1 inh: blocks binding between human CBF-beta and RUNX1; Q01196+Q13951; AlphaScreen CBFb-His/RUNX1-biotin binding, biochemical; Potency, µM (top dose mostly 59.8 µM), without a hit: at the top dose activity, negative = inhibition, most hits filed as inhibitors; 230,000 tested, under 10 active; further: % of control where 0% means no effect
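CBFb-His/RUNX1-biotin, 30 nM each, preincubated 20 min RT; compound 15 min RT; Ni + streptavidin beads 50 ng each, 90 min RT; AlphaScreen read.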
HTT aggregate: reduces HttQ103-GFP aggregates in PC12 cells; PC12 HttQ103-GFP aggregates, Acumen cytometry, 40 h; Potency, µM (top dose mostly 46.1 µM), for the others: at the highest dose activity change, negative = inhibition, actives largely listed as inhibitors; actives 1.1% (n = 220,000); further: potency means the concentration at half of the fitted maximal effect; on the % scale 0 is the no-effect control and ±100 the full control effect; nearly all actives have a fitted effect of over 60% in size
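Inducible Q103 Huntingtin exon 1–GFP PC12 line, 1500 cells/well in phenol red free DMEM with 5% equine and 5% calf serum. Tebufenozide 100 nM induced expression; compounds titrated; aggregates quantified by cytometry.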
The depositor's hits bear a star; [ ] = another dose, or the depositor's remark. Unless noted, the call rests on the fitted dose curve; in most records, active means well fitted curve in the direction sought with a large enough effect; inconclusive means small, poorly fitted or top-dose-only effect, or another doubt; inactive means no such curve, though single readings can be large; an effect the other way counts as inactive or inconclusive.

How did COc1ccc(NC(=O)C2CCCO2)cc1Cl (stereo not drawn) do in these assays?
ALDH1A1 inh: inconclusive; HTT ATP protect: 5%; KDM4E inh: -3%; HPGD block: 16µM*; CBFb-RUNX1 inh: 5%; HTT aggregate: -6%

What do the screens show for `Cc1ccc(NS(=O)(=O)c2cc(C(=O)O)ccc2Cl)cc1`?
ALDH1A1 inh: -6%; HTT ATP protect: 7%; KDM4E inh: 1%; HPGD block: 0%; CBFb-RUNX1 inh: 3%; HTT aggregate: 3%[9.22 µM]

Results for COc1ccc(CN(CC2CCC(C(=O)O)CC2)C(=S)Nc2cc(C)ccc2C)cc1 (stereo not drawn) ?
ALDH1A1 inh: 3.5µM*; HTT ATP protect: inconclusive; KDM4E inh: 7%; CBFb-RUNX1 inh: -2%; HTT aggregate: 3%

How did O=C(NCc1cccnc1)c1ccc(S(=O)(=O)N2CCCCCC2)cc1 do in these assays?
ALDH1A1 inh: inconclusive; HTT ATP protect: -4%; KDM4E inh: 6%; CBFb-RUNX1 inh: 0%; HTT aggregate: -10%

How did Cc1ccc(NNC(=O)CCc2ccccc2)c(C)c1 do in these assays?
ALDH1A1 inh: 9%; HTT ATP protect: -16%[10 µM]; KDM4E inh: -1%; CBFb-RUNX1 inh: -1%; HTT aggregate: -9%[9.22 µM]

How did COc1cccc(CNc2ncn[nH]2)c1OCc1ccc(F)cc1 do in these assays?
ALDH1A1 inh: 28µM*; HTT ATP protect: -5%[10 µM]; KDM4E inh: 0%; CBFb-RUNX1 inh: -3%; HTT aggregate: -11%[9.22 µM]

How did CCOC(=O)c1c(C)n(OCc2ccccc2)c2ccc3nonc3c12 do in these assays?
ALDH1A1 inh: inconclusive; HTT ATP protect: -1%[10 µM]; KDM4E inh: inconclusive; HPGD block: inconclusive; CBFb-RUNX1 inh: inconclusive; HTT aggregate: 10%

How did CCCc1cc(C(=O)N2CCN(C(c3ccccc3)c3ccccc3)CC2)no1 do in these assays?
ALDH1A1 inh: -5%; HTT ATP protect: -16%[10 µM]; KDM4E inh: -6%; HPGD block: -5%; CBFb-RUNX1 inh: 19%; HTT aggregate: 22µM*

Results for CCOC(=O)C1=C(C)N(c2ccccc2)C(=O)/C1=C\c1ccc(O)c(OC)c1 ?
HTT ATP protect: -4%[10 µM]; KDM4E inh: 4.5µM*; CBFb-RUNX1 inh: 4%; HTT aggregate: 31%[9.22 µM]

How did Cc1ccc(-n2nnnc2-c2ccccc2)cc1 do in these assays?
ALDH1A1 inh: -1%; HTT ATP protect: -36%; KDM4E inh: 4%; CBFb-RUNX1 inh: 8%; HTT aggregate: 5%

What do the screens show for `Cn1c(N)c(C(=O)COC(=O)C2=NNC(=O)CC2)c(=O)n(C)c1=O`?
HTT ATP protect: -3%[10 µM]; KDM4E inh: 3%; CBFb-RUNX1 inh: 7%; HTT aggregate: -10%[9.22 µM]

Results for CCCNC(=O)C12CCC(C)(c3nc4cc(C)c(C)cc4nc31)C2(C)C (stereo not drawn) ?
ALDH1A1 inh: 9%; HTT ATP protect: -10%; KDM4E inh: -3%; CBFb-RUNX1 inh: 2%; HTT aggregate: 13%

What do the screens show for `CC(C)OC(=O)NCCOC(=O)Nc1cccc(Cl)c1`?
ALDH1A1 inh: 0%; HTT ATP protect: 22%[10 µM]; KDM4E inh: -2%; HPGD block: -5%; CBFb-RUNX1 inh: 8%; HTT aggregate: 11µM*

How did CC1CCc2sc(NC(=S)NC(=O)c3ccccc3)c(C#N)c2C1 (stereo not drawn) do in these assays?
ALDH1A1 inh: 10µM*; HTT ATP protect: -1%[10 µM]; KDM4E inh: -8%; HPGD block: -24%; CBFb-RUNX1 inh: -6%; HTT aggregate: 16%

How did CCCCc1cc2c(cn1)=C(OC(=O)CCC(=O)OC)C(C)(OC(=O)CC)C(=O)C=2 (stereo not drawn) do in these assays?
ALDH1A1 inh: inconclusive; HTT ATP protect: 0%[10 µM]; KDM4E inh: 0%[11.4 µM]; HPGD block: -6%; CBFb-RUNX1 inh: 6%[13.1 µM]

How did Cc1ccc(NC(=O)CSCC(=O)N2c3ccccc3CCc3ccccc32)cc1 do in these assays?
ALDH1A1 inh: 3.2µM*; HTT ATP protect: -33%; KDM4E inh: 2%; HPGD block: -12%; CBFb-RUNX1 inh: -2%; HTT aggregate: 10%

How did O=C(Nc1cccc(F)c1)N1CCC2(CC1)CCN(C(=O)c1cccc(F)c1)CC2 do in these assays?
ALDH1A1 inh: -14%; HTT ATP protect: -3%; HPGD block: -8%

How did CC(C)CCn1c(=O)c2ccccc2n2c(CCl)nnc12 do in these assays?
ALDH1A1 inh: 25µM*; HTT ATP protect: 0%; KDM4E inh: inconclusive; CBFb-RUNX1 inh: 2%; HTT aggregate: 4%

Results for O=C(c1sc2cccc(F)c2c1Cl)N1CCN(c2ncccn2)CC1 ?
ALDH1A1 inh: 28µM*; HTT ATP protect: 25%[10 µM]; KDM4E inh: -9%; HPGD block: -12%; CBFb-RUNX1 inh: -8%; HTT aggregate: 31%

How did O=C(c1cnc(N2CCN(c3ccccn3)CC2)c2ccccc12)N1CCN(c2cccc(Cl)c2)CC1 do in these assays?
ALDH1A1 inh: inconclusive; HTT ATP protect: -71%; KDM4E inh: inconclusive; CBFb-RUNX1 inh: -8%; HTT aggregate: 7.9µM*

What do the screens show for `Nc1ccccc1-c1nnc(SCc2ccccc2Cl)[nH]c1=O`?
ALDH1A1 inh: 5%; HTT ATP protect: -3%; KDM4E inh: 2%; HPGD block: -10%; CBFb-RUNX1 inh: -3%; HTT aggregate: -11%

What do the screens show for `CC(=O)N(CCC(Cc1ccccc1)c1ccco1)Cc1ccco1` (stereo not drawn)?
HTT ATP protect: 27%[10 µM]; KDM4E inh: 5%; CBFb-RUNX1 inh: -8%; HTT aggregate: -5%[9.22 µM]

Results for C/[N+]([O-])=C\C1C(=O)CCCC1=O ?
ALDH1A1 inh: 2%; HTT ATP protect: 12%; KDM4E inh: -5%; CBFb-RUNX1 inh: 0%; HTT aggregate: 16%

Results for CCOc1ccc(C(C)=O)cc1N1C(=O)C2C3C=CC(O3)C2C1=O (stereo not drawn) ?
ALDH1A1 inh: 22µM*; HTT ATP protect: -87%; KDM4E inh: -6%; HPGD block: 28µM*; CBFb-RUNX1 inh: -1%; HTT aggregate: inconclusive

What do the screens show for `Cc1ccc(S(=O)(=O)/C(C#N)=C/c2c(N3CCOCC3)nc3ccccn3c2=O)cc1`?
ALDH1A1 inh: 2%; HTT ATP protect: -1%; KDM4E inh: 8%; HPGD block: 16µM*; CBFb-RUNX1 inh: -11%; HTT aggregate: -9%

What do the screens show for `CC(C)(C)NC(=O)CSc1ncnc2c1nnn2Cc1ccccc1Cl`?
ALDH1A1 inh: inconclusive; HTT ATP protect: inconclusive; KDM4E inh: -6%; HPGD block: 32µM*; CBFb-RUNX1 inh: -3%; HTT aggregate: 28%[9.22 µM]

What do the screens show for `Cc1cccc(NC(=O)Cn2c(O)c(N=NC(=O)c3ccncc3)c3ccccc32)c1`?
ALDH1A1 inh: 13µM*; KDM4E inh: 1%; CBFb-RUNX1 inh: 4%; HTT aggregate: inconclusive
